mHTT-CaM PPI inh: mutant huntingtin-calmodulin interaction inhibitors – biochemical, AlphaScreen, primary screen; AlphaScreen His-mHTT/GST-CaM binding, luminescence; inhibition, % at 15 µM; P42858; 190,000 compounds, 3.6% hits
Pf apPOL inh: Pf-apPOL inhibitors, biochemical, fluorescence | Recombinant Pf-apPOL, molecular beacon fluorescence, 1.5 h | inhibition, % at 10 µM | 210,000 compounds, 0.25% hits | AID 1794808, 2022
Hits are given with their value; i = inactive; nt = no result shown; ! = not active in a repeat. Many of the other results were omitted from the sample, so hits are more common in it than they were. Rule as the data show it: active = inhibition above about 50%; inactive = the rest.

SMILES | mHTT-CaM PPI inh | Pf apPOL inh
CCC1(C)CC(CCN)(c2ccc(F)cc2)CCO1 (stereo unspecified) | i | i
C=CCn1c(SCC(=O)c2ccc(F)cc2)nnc1-c1cccs1 | i | i
COc1ccc(-n2nnc(-c3nc(C)c(C(=O)NCCCOC(C)C)s3)c2C)cc1 | i | i
CCC(=O)N1CCc2cn(CC(C)C)c3cccc(c23)C1 | 54 | i
O=C(c1ccc2c(c1)OCO2)N1CCCC1c1nc(-c2cccc(C(F)(F)F)c2)no1 (stereo unspecified) | i | i
O=C(c1c(F)cccc1F)N1CCCC1c1ccc(Cl)cc1 (stereo unspecified) | i | i
CCCCN(CC)S(=O)(=O)c1ccc(F)cc1 | i | i
Cc1ccc(NCCNS(=O)(=O)c2ccc(-c3csc(C)n3)s2)nn1 | 99 | i
COc1ccc(S(=O)(=O)N2CCc3nc(NC(=O)c4ccccc4C)sc3C2)cc1 | i | i
COc1ccccc1NC(=O)c1cnn(-c2ccccc2)c1NC(=O)c1cccc(F)c1 | 59! | i
Cc1cc(C)nc(Nc2nc3ccccc3[nH]2)n1 | i | i
Brc1ccc2c(c1)OCCOCCOc1ccc(Br)cc1OCCO2 | i | i
COc1ccc(C2C(C#N)=C(N)N(c3ncn[nH]3)C3=C2C(=O)CC(C)(C)C3)c(OC)c1 (stereo unspecified) | i | i
COc1cccc(N(CC(=O)Nc2cc(C)cc(C)c2)S(C)(=O)=O)c1 | i | i
CCOc1cc(/C=C2/C(=O)ON=C2C)ccc1OCc1cccc(Cl)c1 | 99 | i
Cc1cccc(CNC(=O)c2nn(C)c3c2CN(C(=O)c2cccc(C)c2)CC3)c1 | 74.3 | i
CCC1(C)N=C(c2ccc3c(c2)OCO3)CC(c2ccccc2O)N1 (stereo unspecified) | 83 | i
O=C(O)c1coc2c1C(=NNc1ccccc1)CCC2 | nt | i
Cc1ccc(Cn2c(CN3CCC(C(=O)NCCN(C)C)CC3)cc3ccccc32)cc1 | 99.2 | i
COC(=O)c1ccc(OCC2c3cc(OC)c(OC)cc3CCN2C(=O)C2CC2)cc1 (stereo unspecified) | i | i
Cc1ccc(C(=O)N2CCCn3nc(-c4cccs4)cc3C2)s1 | i | i
CC1(C)Nc2sc3c(c2-c2nnnn21)CCCC3 | 55.6 | nt
CSCCC(C(=O)O)N1CNC(=S)NC1 (stereo unspecified) | i | nt
COc1ccc(OC)c(C2NC(C(=O)O)CS2)c1 (stereo unspecified) | i | i
CCN(CC)C(=NS(=O)(=O)c1cc(C)ccc1C)c1ccccc1 | i | i
SMILES | mHTT-CaM PPI inh | Pf apPOL inh
C/C(=C\C(=O)c1ccc(Cl)cc1)Nc1ccc(O)cc1 | i | i
COc1cc(/C=C2\SC(=Nc3ccccc3)NC2=O)cc(OC)c1OC | i | i
O=[N+]([O-])c1ccc(S(=O)(=O)N2CCCCCC2)cc1 | i | i
O=c1[nH]cnc2c1sc(=S)n2Cc1ccccc1 | i | nt
CCn1c(C(=O)N2CCN(Cc3ccccc3)CC2)cc2sccc21 | 57.2 | i
CC1(C)CC(=O)C2=C(C1)c1c(ccc3ncccc13)NC2c1ccccc1 (stereo unspecified) | i | i
Nc1c(S(=O)(=O)O)cc(Nc2ccc(Nc3nc(Cl)nc(Nc4ccc(S(=O)(=O)O)cc4)n3)c(S(=O)(=O)O)c2)c2c1C(=O)c1ccccc1C2=O | nt | i
CC1CC(N(C(=O)c2ccccc2Cl)c2ccccc2)c2ccccc2N1 (stereo unspecified) | 98.0 | i
COc1ccccc1C1CC(c2ccc(C)cc2C)=NN1C(=O)CN1CCOCC1 (stereo unspecified) | 63 | i
Cn1nc(COc2ccccc2)c2c1CCN(C(=O)NCc1ccco1)C2 | i | i
COc1ccccc1N1CCN(C(C)C(=O)Nc2ccc(F)cc2)CC1 (stereo unspecified) | i | i
CCOc1ccc(CCNC(=O)Cn2nnc(-c3ccc(F)cc3)n2)cc1OCC | i | i
COc1ccc(OC)c(NC(=O)CSc2ccc(Cl)cc2)c1 | i | i
Cc1cc(C2CCCN2Cc2cn[nH]c2-c2ccc(F)cc2)no1 (stereo unspecified) | i | i
Cc1ccccc1OCCn1cc(C=C2C(=O)NC(=O)NC2=O)c2ccccc21 | 51.0 | i
CCC(CC)C(=O)N1CCC(COc2ccc(C(=O)N3CCCCC3)cc2)CC1 | i | i
CSc1nnc2c(n1)OC(c1ccc(Br)o1)N(C(C)=O)c1ccccc1-2 (stereo unspecified) | i | i
CN(C)c1cccc(OCc2noc(-c3ccccc3Cl)n2)c1 | 68 | i
CCOc1ccccc1NC(=O)c1c(NCc2cccn2C)sc2c1CCC2 | i | i
Cc1ccccc1C1C(C#N)=C(N)OC2=C1C(=O)CCC2 (stereo unspecified) | i | i
COc1ccc(/C=C2/C(=N)N3C(c4ccccc4)=CSC3=NC2=O)cc1Br | i | i
COCCN=C1Nc2ccccc2NC12CCCN(C(=O)c1cc(OC)cc(OC)c1)C2 (stereo unspecified) | i | i
O=C(c1ccco1)N1CCCC(OCc2nc(-c3ccncc3)no2)C1 (stereo unspecified) | i | i
c1ccc(N/N=C2/C/C(=N\Nc3ccccc3)c3ccccc32)cc1 | 91 | nt
CC(=O)Nc1ccc(SC[C@H](Cc2ccccc2)N2CCN(CCc3ccccc3)CCC2=O)cc1 | 100 | i
SMILES | mHTT-CaM PPI inh | Pf apPOL inh
O=C(Nc1ccc(F)c(Cl)c1)c1cc([N+](=O)[O-])nn1Cc1ccccc1 | 92 | i
NC(=O)c1sc2c(c1N)C(c1ccccc1Cl)CC(=O)N2 (stereo unspecified) | i | i
CCc1[nH]nc(-c2ccc(OC)cc2OC)c1NC(C)=O | 96.8 | 83.5
COc1ccc(C2=NN(CC(=O)NCc3ccccn3)C(=O)CC2)cc1 | i | i
O=c1c2c([nH]c3ccccc13)CCCC2 | nt | i
O=C(Nc1c(F)cccc1F)N1CCc2[nH]cnc2C1c1ccccn1 (stereo unspecified) | 56 | i
COc1ccc(C2C(=O)N(C3CCC(C)CC3)CC(=O)N2Cc2ccccc2Cl)cc1OC (stereo unspecified) | i | i
Cc1ccc(SC[C@H](Cc2ccccc2)N2CC[C@@H](C)CCC2=O)cc1 | i | i
Cc1nc(C)c(-c2nnc(NC(=O)C3CC(=O)N(c4ccc(F)cc4)C3)o2)s1 (stereo unspecified) | 97 | i
CC(C)CNC(=O)c1cnc(-c2ccc(F)cc2)nc1N1CCOCC1 | i | i
O=[N+]([O-])c1ccc(CSc2nnc3ccc(-c4ccc(F)cc4)nn23)cc1 | i | i
CC1CCC2(CC1)N=C(c1ccccc1)C(=O)N2CC(=O)Nc1ccc(F)cc1 (stereo unspecified) | 58 | i
Cc1ccccc1Oc1nccnc1N1CCCC(C(=O)Nc2ccc(F)cc2)C1 (stereo unspecified) | i | i
O=C1CSC(=O)N1CC(O)Cn1c2ccc(Br)cc2c2cc(Br)ccc21 (stereo unspecified) | i | nt
O=C1C(c2ccccc2)=C(c2ccccc2)c2ccccc21 | i | i
CCN(CC)C(=O)c1cc2c(n1C)CCN(Cc1cccc(C)c1)C2 | i | i
CCN(CC)c1ccc(N=C2C=CC(=O)c3ccccc32)c(C)c1 | nt | i

Screening results (PubChem BioAssay)
